Assay results: the OligoGym collection

The sequences below were run against KLF9 (assay: pooled miR-30 sensor sort-seq; sequence = guide strand). Conditions: shRNA.
Further: reference of the scale not given here.

In order of rising sensor-assay potency score (higher = more potent):
1. TAACTTATTCATCCTCTGCATT  -0.919
2. TTCTGTAATTGTAACTACCAAA  -0.904
3. TTCACCTGTATGCACTCTGTAA  -0.85
4. TAGTAGTCCTATTTGAACCATA  -0.845
5. TTGATCTTAGGCTACAATGTGC  -0.659
6. TTTCTCGTGAGAAAACACTTTC  -0.637
7. TATCTTGATATAGTAAATCTAA  -0.625
8. TTCTTTCTTTTTAAACACCTGC  -0.453
9. TTTATATCCATCTAAGTGCTTG  -0.361
10. TTAGTGTTCAATGAACTCTAGT  -0.32
11. TCTACATAACTCTTGCACCTGA  -0.302
12. TTCTGTACTTAGTGTAACCTTT  -0.287
13. TTCAGGTCCAACAAGCTCTTGG  -0.253
14. TTGTCTTTCACTGACTTTGCTT  -0.214
15. TTACAAGTTAGCAAGTTGCTAG  -0.0943
16. TTAAACAGTTGTAAAGATCAGT  -0.0225
17. TTGCAAAACACTACCCTCCTTC  -0.0123
18. TAAACAAAAATTACTATCCTGC  0.0439
19. TTAATCTCAAAAGTTAACGTGA  0.201
20. TTAAACACCTGCAATAGTCTTT  0.257
21. TTTAGATGACAGATCATGCTGG  0.459
22. TTCGATCGCTTGATCATGCTGG  0.623
23. TACAGTGTTACAGATCATCTGA  0.728

These sequences were tested against KLHL20 in the same assay as above. Conditions: shRNA.

In order of falling sensor-assay potency score (higher = more potent):
1. TTGAACACTTGTTCTTCACTGC  0.569
2. TATGTTGGGTGAACTTGTCTGC  0.299
3. TACAGCATAGATCATGTCCTGA  0.298
4. TAATTGAGGACGTCTTTCCTGA  0.0524
5. TACATTTTGCATACCTACCTTT  -0.113
6. TCTCCTGTAAACATAGCTCGGA  -0.114
7. TTGAAAATTATTGTGCATCTTG  -0.295
8. TTGTTCTTCACTGCGAACGTTT  -0.688
9. TCATCTACCAAGTCTCTGCATT  -0.755
10. TTCTTCATCACTTTTGATGAGG  -0.804
11. TTGTTTGTATAAAAGAACCAAG  -1.24
12. TTTGTCTATGAATACAATGAGG  -1.57

These sequences were tested against KLHL24 in the same assay as above. Conditions: shRNA.

In order of falling sensor-assay potency score (higher = more potent):
1. TTTTGTGACGCCATCTGCCTTT  -0.286
2. TTCAACTGGATCGTAACAGTAT  -0.312
3. AAACTTTTCGCTTAGTTGCTGG  -0.446
4. TTGCCTTGGTCAGTCCACCGGC  -0.546
5. TATCAGAACAAGTATTATCATC  -1.27
